Measurements as given in PubChem BioAssay (NCATS).
Records with an inconclusive call do not appear. Calls of active or inactive are those of the source. Calls follow the shape of the dose curve; as a rule, active = well fitted curve in the direction sought with a large enough effect; inconclusive = small, poorly fitted or top-dose-only effect, or another doubt; inactive = no such curve, though single readings can be large; an effect the other way counts as inactive or inconclusive.

Assays:
[1] = biological target: Metallo-beta-lactamase type 2 (Klebsiella pneumoniae) (UniProt C7C422); assay: qHTS to identify inhibitors of the New Delhi Metallo-beta-lactamase (NDM): assay validation screen against the NCATS LOPAC Collection (AID 1794843); also: series mostly up to about 38 µM
Sequence of Metallo-beta-lactamase type 2 (Klebsiella pneumoniae) (C7C422 whole entry, looked up): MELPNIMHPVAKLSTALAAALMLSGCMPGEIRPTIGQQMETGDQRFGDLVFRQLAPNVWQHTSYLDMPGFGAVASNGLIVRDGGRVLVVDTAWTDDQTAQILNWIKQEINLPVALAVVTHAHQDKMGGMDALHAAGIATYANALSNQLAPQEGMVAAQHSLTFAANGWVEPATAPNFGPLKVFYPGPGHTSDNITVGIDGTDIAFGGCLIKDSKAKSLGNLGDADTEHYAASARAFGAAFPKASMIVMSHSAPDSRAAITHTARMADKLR
Summary of the method: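 Absorbance at 485 nm from nitrocefin turnover (50 uM solution added), read at plateau, gives the read-out. Compounds in DMSO were incubated first with 2 nM final NDM-1 in pH 7.0 HEPES buffer containing 1 uM ZnSO4 and 0.01% Tween20.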

[2] = biological target: Glutathione peroxidase 1 (Homo sapiens) (UniProt P07203); assay: Primary qHTS Assay for Inhibitors of Recombinant Selenoprotein Glutathione Peroxidase 1 (GPX1) (AID 1845191); also: nearly all actives have a fitted effect of over 65% in size
Sequence of Glutathione peroxidase 1 (Homo sapiens) (P07203 whole entry, looked up): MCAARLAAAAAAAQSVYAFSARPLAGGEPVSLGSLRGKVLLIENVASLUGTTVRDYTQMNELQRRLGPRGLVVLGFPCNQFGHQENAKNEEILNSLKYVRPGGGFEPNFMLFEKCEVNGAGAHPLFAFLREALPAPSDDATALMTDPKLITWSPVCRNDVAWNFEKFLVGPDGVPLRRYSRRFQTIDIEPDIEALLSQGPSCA
Summary of the method: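 GPX1 10 nM, GR 100 nM, GSH 1 mM, NADPH 0.5 mM, CHP 0.5 mM (final). 30-min cpd preincubation, RT. Ex340/Em450 read t=0, t=15 min.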

[3] = biological target: Phospholipid hydroperoxide glutathione peroxidase GPX4 (Homo sapiens) (UniProt P36969); assay: Primary qHTS Assay for Inhibitors of Recombinant Selenoprotein Glutathione Peroxidase 4 (GPX4) (AID 1845192); also: nearly all actives have a fitted effect of over 65% in size
Sequence of Phospholipid hydroperoxide glutathione peroxidase GPX4 (Homo sapiens) (P36969 whole entry, looked up): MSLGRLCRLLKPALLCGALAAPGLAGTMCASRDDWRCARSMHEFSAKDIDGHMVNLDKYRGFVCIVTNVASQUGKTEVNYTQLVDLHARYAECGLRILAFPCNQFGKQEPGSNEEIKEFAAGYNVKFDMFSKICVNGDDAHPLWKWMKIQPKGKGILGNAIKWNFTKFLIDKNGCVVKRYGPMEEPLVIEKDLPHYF
Summary of the method: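 qHTS, GR-coupled: GPX4 200 nM + cpd 30 min RT → GSH 1 mM, NADPH 0.5 mM, GR 100 nM → CHP 0.5 mM start; fluor 340/450 at t0 and t15 min; no-enzyme wells as control.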

[4] = biological target: Luciferin 4-monooxygenase (Photinus pyralis) (UniProt P08659); assay: Primary firefly luciferase (FLuc) qHTS assay for identification of artifact compounds. (AID 1845220); settings: outcome: dose series up to 54.1 µM unless noted; also: nearly all actives have a fitted effect of over 60% in size
Summary of the method: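 In this counter-screen for luciferase artifacts, test compounds met substrate (10 uM each luciferin and ATP) before 10 nM enzyme started the reaction. Light output was measured 5 min later.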

[5] = Primary fluorescence-based thiol-reactive (MSTI) qHTS assay for identification of artifact compounds. (AID 1845221);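 also: series mostly up to about 54 µM; thiol-reactive compounds lower the probe fluorescence signal; nearly all actives have a fitted effect of over 65% in size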
Summary of the method: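 Reactivity toward the thiol probe MSTI (4 uM) is scored by fluorescence at Ex/Em 525/598 nm after 1 h at room temperature. Acetyl-MSTI and MSTI define the activity scale.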

[6] = tested on: Nanoluciferase (engineered Oplophorus gracilirostris luciferase); assay: Primary Nanoluciferase (NLuc) qHTS assay for identification of artifact compounds. (AID 1845222);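 also: NLuc secreted into diluted conditioned medium of S16 cells; series mostly up to about 54 µM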
Summary of the method: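 Using secreted nanoluciferase in S16 culture medium (0.22 um filtered, 1:55 dilution), compounds were preincubated 15 min at RT. Signal was generated with Nano-Glo reagent (1:100) over 5 min.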

[7] = Primary redox qHTS assay for identification of artifact compounds. (AID 1845223)
Summary of the method: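 Redox-cycling detection via DTT (250 uM final) oxidation coupled to Amplex Red (25 uM)/HRP (250 mU/mL) in HBSS. 15 min preincubation plus 30 min after DTT, room temperature. Ex/Em 525/598 nm; 4-parameter Hill fit against DMSO and 10 uM DA3003.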

Measured: Potency

CN1CCC[C@@H]1Cc1c[nH]c2ccc(CCS(=O)(=O)c3ccccc3)cc12
inactive: all assays above

CC(C)c1c(C(=O)Nc2ccccc2)c(-c2ccccc2)c(-c2ccc(F)cc2)n1CC[C@@H](O)C[C@@H](O)CC(=O)O
inactive: [1] | [2] | [3] | [4] inactive [at 25.7 µM] | [5] | [6]

C[C@]12CC[C@@H]3c4ccc(O)cc4CC[C@H]3[C@@H]1CCC2=O
inactive: [1] | [2] | [3]

CC1=C(CC(=O)O)c2cc(F)ccc2/C1=C\c1ccc(S(C)(=O)=O)cc1
inactive: [1] | [2] | [3]

CC(C)NC[C@H](O)c1ccc(O)c(O)c1
inactive: [1] | [2] | [3]

CN1CCN(C2Cc3ccccc3Sc3ccc(Cl)cc32)CC1 (stereo not given)
inactive: [1] | [2] | [3]

CSc1ccc2c(c1)C(N1CCN(C)CC1)Cc1ccccc1S2 (stereo not given)
inactive: [1] | [2] | [3]

COc1ccc(Cl)cc1C(=O)NCCc1ccc(S(=O)(=O)NC(=O)NC2CCCCC2)cc1
not listed: [6] | [7]
inactive: all other assays above

CC(C)(C(=O)O)c1ccc(C(O)CCCN2CCC(C(O)(c3ccccc3)c3ccccc3)CC2)cc1 (stereo not given)
inactive: all assays above

CC(=O)c1ccc2c(c1)N(CCCN(C)C)c1ccccc1S2
inactive: [1] | [2] | [3]

CCCCc1ncc(/C=C(\Cc2cccs2)C(=O)O)n1Cc1ccc(C(=O)O)cc1
inactive: all assays above

C#CCN(C)Cc1ccccc1
inactive: [1] | [2] | [3]

CN(C)CCCN1c2ccccc2Sc2ccc(Cl)cc21
inactive: [1] | [2] | [3]

O=C1c2c(O)cccc2Cc2cccc(O)c21
inactive: [2] | [3]

Nc1ccc(S(=O)(=O)Nc2ccc(Cl)nn2)cc1
inactive: [2] | [3]

NC(=O)c1ncn([C@@H]2O[C@H](CO)[C@@H](O)[C@H]2O)n1
inactive: [1] | [2] | [3]

C[C@@H](O)[C@H](N)C(=O)O
inactive: [2] | [3]

C[C@H]1O[C@@H](n2cc(F)c(=O)[nH]c2=O)[C@H](O)[C@@H]1O
inactive: [1] | [2] | [3]

CNCC(O)c1ccc(O)c(O)c1 (stereo not given)
inactive: [1] | [2] | [3]

CCN(CC)CCCC(C)Nc1c2ccc(Cl)cc2nc2ccc(OC)cc12 (stereo not given)
inactive: [1] | [2] | [3] | [4] inactive [at 25.7 µM] | [5] | [6] | [7]

N=c1c[n+](N2CCOCC2)[n-]o1
inactive: [1] | [2] | [3]

CC(C(O)c1ccc(O)cc1)N1CCC(Cc2ccccc2)CC1 (stereo not given)
inactive: [1] | [2] | [3] | [4] inactive [at 25.7 µM] | [5] | [6] | [7]

COc1ccc2cc1Oc1cc3c(cc1OC)CC[N+](C)(C)[C@H]3Cc1ccc(cc1)Oc1c(OC)c(OC)cc3c1[C@@H](C2)[N+](C)(C)CC3
inactive: [2] | [3]

NC(=O)c1ncn([C@@H]2O[C@H](CO)[C@@H](O)[C@H]2O)c1N
inactive: [2] | [3]

N[C@@H](CSCCCO)C(=O)O
inactive: [2] | [3]

NS(=O)(=O)c1cc2c(cc1Cl)NC(CSCc1ccccc1)=NS2(=O)=O
inactive: [2] | [3]

CC[C@@]1(c2ccccc2)NC(=O)N(C)C1=O
inactive: [2] | [3]

N[C@H]1C(O)O[C@H](CO)[C@@H](O)[C@@H]1O (stereo not given in full)
inactive: [2] | [3]
